Among all 1,200 compounds or so, about 360 (30%) were called active. The list is a sample of the results. Measured potencies and affinities stand elsewhere. Values without a mark were called inactive. The rule behind the calls is not given here.
Test: antibacterial activity by ATP level – BacTiter-Glo luminescence, cherry-picked samples, counter-screen, dose response (AID 504843);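 note: growth measured after 8 h incubation at 30 °C; 0% = median of sample compound wells and -100% = antibiotic control wells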
Conditions: bacterial growth; series mostly up to 15 µM; activity change, negative = inhibition: at the top concentration

Going from CN(C)S(=O)(=O)c1cccc(NC(=O)C2CCN(S(=O)(=O)c3cccs3)CC2)c1 to Cc1cc(NC(=O)C2CC2)ccc1NC(=O)c1cccs1, the “activity change, negative = inhibition” value falls from 12.5% to -17.9%.

First: Cn1c(SCC(=O)NCc2cccs2)nnc1-c1ccc(S(=O)(=O)N2CCCC2)cc1
Second: CSc1ccccc1NC(=O)CN(C)CC(=O)Nc1ccc(S(=O)(=O)N2CCCC2)cc1
The “activity change, negative = inhibition” value of the first is higher: 11% for the first, 6.77% for the second.

First: CCCCn1c(N)c(N(CC)C(=O)c2ccc(Cl)c(Cl)c2)c(=O)[nH]c1=O
Second: CCCCCN(C(=O)CCC(=O)OCC(=O)N(C)Cc1ccc(C)cc1)c1c(N)n(CCCC)c(=O)[nH]c1=O
The “activity change, negative = inhibition” value of the first is higher: 8.09% for the first, -1.92% for the second.

Compared with CC1(C)CC(NC(=O)c2ccc(-c3ccc([N+](=O)[O-])cc3)o2)CC(C)(C)N1, Cc1ccc(Cn2nc(C)c(NC(=O)c3cc(C)no3)c2C)cc1 is higher in “activity change, negative = inhibition” value: -7.62% for the first, 7.15% for the second.

Compared with CC(O)(CC(=O)CC(=O)c1ccccc1)c1ccccc1 (configuration not stated), O=C(Cc1ccccc1Cl)c1ccccc1 is higher in “activity change, negative = inhibition” value: -0.437% for the first, 10% for the second.

Compared with COc1ccc(C2CC(=O)c3cnc(NC(=O)c4ccccc4)nc3C2)c(OC)c1 (configuration not stated), COc1ccc(-c2ccc(-c3noc(-c4ccccc4OC)n3)c(OC)n2)cc1 is higher in “activity change, negative = inhibition” value: -3.54% for the first, 11.3% for the second.

First: S=c1[nH]nc(-c2cccnc2)n1C1CCCCC1
Second: CN(C(=O)c1cc2sccc2n1C)C1CCCCC1
The “activity change, negative = inhibition” value of the first is lower: 6.26% for the first, 12.9% for the second.

Going from COCc1cc(=O)[nH]c2cc(NC(=O)C(F)(F)F)c(C)cc12 to COc1cc2cc(CN(CCO)S(=O)(=O)c3ccccc3Cl)c(=O)[nH]c2cc1OC, the “activity change, negative = inhibition” value falls from 13.1% to 0.781%.

Compared with CCOc1ccccc1C1C(C(N)=O)=C(C)Nc2nc(-c3ccccc3Cl)nn21 (configuration not stated), Cc1nn(Cc2ccccc2)c(C)c1NC(=O)c1noc2c1CCc1ccccc1-2 is lower in “activity change, negative = inhibition” value: 9.98% for the first, -0.677% for the second.

First: COc1ccc(C2C(C#N)=C(N)Oc3c2sc2nc(C)cc(C)c32)cc1 (configuration not stated)
Second: CC1=CC(C)(C)N2C(=O)C3(C(C#N)=C(N)OC4=C3C(=O)CCC4)c3c(C)c(C)cc1c32 (configuration not stated)
The “activity change, negative = inhibition” value of the first is higher: 17.4% for the first, 5.51% for the second.

First: Cc1ccc2cccc(OCC(=O)N3CCc4ccccc43)c2n1
Second: N#Cc1cn(CC(=O)N2CCCc3ccccc32)c2ccccc12
The “activity change, negative = inhibition” value of the first is lower: -10.9% for the first, 9.03% for the second.

First: Cc1cc(-n2c(C)cc(C(=O)COc3cccnc3[N+](=O)[O-])c2C)no1
Second: CCOC(=O)CSc1cc(CS(C)(=O)=O)nc(-c2ccccn2)n1
The “activity change, negative = inhibition” value of the first is lower: -3.66% for the first, 7.55% for the second.

Going from CC(C)C[C@H]1C(=O)N2CCC[C@H]2[C@]2(O)O[C@](NC(=O)[C@@H]3C=C4c5cccc6[nH]c(Br)c(c56)CC4N(C)C3)(C(C)C)C(=O)N12 (some centres not stated) to Cc1ccc(C(=O)N/C(=C\c2ccc(C(C)C)cc2)C(=O)NCCCN2CCOCC2)cc1, the “activity change, negative = inhibition” value falls from -4.13% to -15.5%.

Going from CCC(C)OC1OC(CO)C(O)C(O)C1NC(C)=O (configuration not stated) to C/C(=C\C(=O)OCCCCCCCCC(=O)O)C[C@@H]1OC[C@H](C[C@@H]2O[C@H]2[C@@H](C)[C@H](C)O)[C@@H](O)[C@H]1O, the “activity change, negative = inhibition” value falls from 13.9% to 0.167%.

Compared with CCOC(=O)c1c(NC(=O)CCC(=O)O)sc2c1CC(C)(C)OC2, CC(C)OC(=O)c1c(NC(=O)c2ccco2)sc2c1CCCC2 is higher in “activity change, negative = inhibition” value: 15.3% for the first, 17.8% for the second.

Going from COc1ccc(S(=O)(=O)N2CCCOC2CNC(=O)C(=O)NCCCN2CCOCC2)cc1 (configuration not stated) to COC(=O)Nc1ccc2c(c1)N(C(=O)CCN1CCOCC1)c1ccccc1S2, the “activity change, negative = inhibition” value falls from -0.455% to -14.7%.

Going from O=C1OCc2ccc(NC(=O)C3CC3)cc21 to O=C(CCCc1ccccc1)Nc1ccc2c(c1)OCCO2, the “activity change, negative = inhibition” value falls from 1.73% to -10%.

First: COc1ccc(-c2nc(C#N)c(NCC3CCCO3)o2)cc1OC (configuration not stated)
Second: COc1ccc(S(=O)(=O)N(C)C)cc1NC(=O)CSc1nnc(-c2cccnc2)o1
The “activity change, negative = inhibition” value of the first is lower: -1.88% for the first, 6.6% for the second.

Compared with CC1CCN(CC[C@H]2CCCN2S(=O)(=O)c2cccc(O)c2)CC1, CC1(C)CC(=O)C=C(NCCN2CCN(C(=O)Nc3ccccc3)CC2)C1 is higher in “activity change, negative = inhibition” value: 2.47% for the first, 19.7% for the second.

Compared with Cc1ccc(C(=O)c2cnc3ccccc3c2-c2ccccc2)cc1, O=C(NCCc1ccccc1)c1n[nH]c2ccccc12 is higher in “activity change, negative = inhibition” value: -8.6% for the first, 6.31% for the second.

Compared with CN(C)CCCNC(=O)C(=O)NCC1CCCO1 (configuration not stated), CC(C)c1cc(C(=O)NCc2ccco2)no1 is higher in “activity change, negative = inhibition” value: -5.29% for the first, 14.4% for the second.

Going from Cc1ccc(-n2c3nc(=O)[nH]c(=O)c-3cc3c(C)nn(-c4ccccc4)c32)c(C)c1 to Cc1c(C)c2c(C)nn(-c3ccccc3)c2[nH]c1=O, the “activity change, negative = inhibition” value falls from 8.81% to -4.55%.

Compared with CC1CCc2nc(N)c(C#N)c(-c3ccncc3)c2C1 (configuration not stated), Cc1ccc(-n2nnnc2-c2cnc3cc4c(cc3c2C)OCO4)cc1 is lower in “activity change, negative = inhibition” value: 16.1% for the first, 1.35% for the second.

Going from CCN(CC)S(=O)(=O)c1ccc(S(=O)(=O)Nc2ccc3c(c2)oc2ccccc23)cc1 to CC(C)(C)OC(=O)N(CCc1ccccc1)Cc1cccc(OCc2cccc(NC(=O)/C=C/c3ccccc3)c2)c1, the “activity change, negative = inhibition” value rises from 2.45% to 7.89%.

Going from COCCCN=C(c1ccco1)n1c(=S)nc(-c2ccco2)n(CCCOC)c1=S to O=C(NCc1ccccn1)C1CC(c2ccccc2O)=NO1 (configuration not stated), the “activity change, negative = inhibition” value falls from 6.13% to -9.99%.

Compared with O=C(COc1ccc([N+](=O)[O-])cc1)Nc1cc(S(=O)(=O)N2CCCCC2)ccc1N1CCCCC1, CC(C)C(c1nnnn1C1CCCC1)N1CCC(C(N)=O)CC1 (configuration not stated) is lower in “activity change, negative = inhibition” value: 8.82% for the first, -2.09% for the second.
